Reference: paper PMC4336329 (PLoS ONE, 2015)
Among all 310,000 compounds or so, about 14,000 (4.5%) showed an effect of 50% or more. The effect is printed as a negative number. This excerpt belongs to a sample that is enriched for strong results.

Molecular target: human ether-à-go-go-related gene (hERG) potassium channel (human, UniProt Q12809)
Assay: primary screen, population patch clamp on CHO cells stably expressing hERG; higher = less effect of the substance
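Note: peak tail current of the secondary pulse compared with the same well before compound.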

Sequence of human ether-à-go-go-related gene (hERG) potassium channel (Q12809 whole entry, looked up): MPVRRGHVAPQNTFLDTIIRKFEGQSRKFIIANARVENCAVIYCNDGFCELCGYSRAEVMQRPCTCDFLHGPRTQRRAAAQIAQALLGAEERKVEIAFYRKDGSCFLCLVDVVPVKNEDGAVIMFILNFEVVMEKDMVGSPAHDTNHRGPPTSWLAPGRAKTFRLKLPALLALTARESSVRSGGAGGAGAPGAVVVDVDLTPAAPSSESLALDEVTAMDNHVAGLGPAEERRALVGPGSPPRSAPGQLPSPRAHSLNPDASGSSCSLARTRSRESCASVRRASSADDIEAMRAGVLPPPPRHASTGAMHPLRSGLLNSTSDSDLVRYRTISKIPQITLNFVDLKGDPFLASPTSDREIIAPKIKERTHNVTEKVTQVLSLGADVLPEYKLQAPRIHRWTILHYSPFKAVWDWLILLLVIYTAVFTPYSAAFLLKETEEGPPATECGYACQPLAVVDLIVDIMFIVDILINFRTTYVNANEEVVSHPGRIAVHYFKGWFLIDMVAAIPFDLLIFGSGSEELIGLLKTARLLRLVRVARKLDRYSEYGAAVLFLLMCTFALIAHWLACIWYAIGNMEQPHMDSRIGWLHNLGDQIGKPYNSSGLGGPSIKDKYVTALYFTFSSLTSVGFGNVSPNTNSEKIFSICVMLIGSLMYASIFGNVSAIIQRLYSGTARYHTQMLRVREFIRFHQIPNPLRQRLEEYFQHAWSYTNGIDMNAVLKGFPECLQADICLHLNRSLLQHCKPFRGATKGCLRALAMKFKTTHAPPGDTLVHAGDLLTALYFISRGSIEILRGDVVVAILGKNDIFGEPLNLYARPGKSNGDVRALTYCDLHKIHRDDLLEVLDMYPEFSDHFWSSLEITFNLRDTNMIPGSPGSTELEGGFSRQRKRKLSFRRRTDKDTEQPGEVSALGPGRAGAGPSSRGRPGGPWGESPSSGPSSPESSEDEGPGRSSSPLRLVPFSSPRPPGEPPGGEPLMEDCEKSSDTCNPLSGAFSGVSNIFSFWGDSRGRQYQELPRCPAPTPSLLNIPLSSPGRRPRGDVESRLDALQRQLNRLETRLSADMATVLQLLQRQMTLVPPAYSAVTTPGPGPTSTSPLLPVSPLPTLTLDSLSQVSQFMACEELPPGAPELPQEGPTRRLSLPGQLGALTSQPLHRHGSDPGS

Structure (SMILES) | hERG current change (%, negative = inhibition) at 10uM
CC(C)OCCCN(C)C1CCN(S(=O)(=O)c2csc(C(N)=O)c2)CC1 | 13.1%
O=C(Nc1cccc(S(=O)(=O)N2CCCCC2)c1)C1CCC1 | 3.43%
Cc1cc(C)cc(OCC(=O)OCC(=O)NCc2ccco2)c1 | 4.8%
CN(C)c1ccc2c3c(ccc(N(C)C)c13)C(=O)OC2 | -59.1%
c1ccc(CSc2nnc(-c3ccco3)n2Cc2ccco2)cc1 | -34.6%
Cc1c(N2CCCC2)cc2c(c1NC(=O)c1ccccc1Cl)C(C)(C)CC2(C)C | -25.6%
Cc1ccc(C(=O)Nc2cccc(C(F)(F)F)c2)cc1NC(=O)c1csc(-c2ccncc2)n1 | -62.5%
COc1ccc(C2C(C(=O)Nc3cccnc3)=C(C)Nc3nc(-c4cccs4)nn32)cc1 (stereo not drawn) | -39.6%
O=C(O)CN1CCN(Cc2ccccc2F)C1=O | 24.7%
O=C(CC1C(=O)NCCN1Cc1ccc(-c2ccccc2)cc1)NCCCn1ccnc1 (stereo not drawn) | 14%
NC(=O)C1CCCN(CC(O)COCc2ccc(Cl)cc2)C1.O=C(O)C(=O)O (stereo not drawn) | -8.86%
COc1ccc(CNC(=O)COC(=O)c2n[nH]c3ccccc23)cc1 | 7.27%
CCCN1C2CCCC1CC(NC(=O)c1ccc(OC)cc1)C2 (stereo not drawn) | -30.1%
CSc1ncc(Cl)c(C(=O)Nc2ccc(C)c(C)c2)n1 | 13.4%
CCCc1cc(=O)[nH]c(SCC(=O)Nc2nc3ccc(OCC)cc3s2)n1 | 22.8%
O=C(O)C(=O)O.O=[N+]([O-])c1ccc(S(=O)(=O)N2CCN(C3CCN(Cc4ccccc4)CC3)CC2)cc1 | -78.2%
CC(NC(=O)c1ccc([N+](=O)[O-])cc1[N+](=O)[O-])c1ccc(-c2ccccc2)cc1 (stereo not drawn) | -1.64%
Cc1ccc2c(c1)N(C(=O)CCC(=O)NCc1cccc(F)c1)CCO2 | -5.21%
O=C(Cc1ccc(Cl)cc1)NCCS(=O)(=O)N1CCN(c2ccccc2F)CC1 | -10.6%
CC(C)c1ccc(CN2CCN(C(=O)CSc3nnnn3C3CC3)CC2)cc1 | -28.1%
COc1ccc(OC)c(N/C(=N/c2nc(C)cc(C)n2)NC(C)=O)c1 | 14.5%
CCOC(=O)c1ccc(Oc2c(C)oc3cc(OS(C)(=O)=O)ccc3c2=O)cc1 | -66%
O=C(Cc1ccc([N+](=O)[O-])cc1)N1CCc2ccccc2C1 | -17.7%
O=C(CN1CCC(c2nc3ccccc3s2)CC1)N1CCCCC1 | -33.5%
